For some assays here: Potency and affinity values are given separately. Active and inactive are the calls of the source. Unless noted, the rule behind the calls is not given here.
Biological target: Protein kinase 7 (PK7), Plasmodium falciparum 3D7 (PF3D7_0213400) (UniProt Q7YTF7)
Assay: inhibition of Plasmodium PK7 catalytic activity – biochemical, TCAMS antimalarial set, Kinase-Glo luminescence (AID 1159587)
Details: recombinant PfPK7, Kinase-Glo ATP depletion luminescence

Sequence of Protein kinase 7 (PK7), Plasmodium falciparum 3D7 (PF3D7_0213400) (Q7YTF7 1-343): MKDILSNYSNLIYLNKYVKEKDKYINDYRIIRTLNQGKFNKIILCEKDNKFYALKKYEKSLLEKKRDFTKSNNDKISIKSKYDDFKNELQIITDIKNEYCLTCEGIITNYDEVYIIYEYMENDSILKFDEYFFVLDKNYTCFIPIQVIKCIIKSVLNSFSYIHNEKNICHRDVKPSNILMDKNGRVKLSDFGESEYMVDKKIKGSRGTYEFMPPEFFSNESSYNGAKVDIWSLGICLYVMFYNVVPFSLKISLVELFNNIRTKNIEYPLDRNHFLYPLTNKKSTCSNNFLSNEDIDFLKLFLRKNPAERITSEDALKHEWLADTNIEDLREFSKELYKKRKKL

outcome, inactive:
COc1c(CNCCCCCCNCc2cc(Cl)c3ccccc3c2OC)cc(Cl)c2ccccc12
CCCc1cc(OC)c(CC2c3cccc(O)c3CCN2C)cc1OC (stereo not given)
CCOc1ccccc1CNc1nccc(NCc2ccccc2OC)n1
OCc1ccc2nc3c(cc2c1)-c1cccc2cccc-3c12
COc1ccc2ncc(F)c(CCN3CCC(NCc4cc5c(cn4)OCCS5)CC3)c2c1
CN1CCN(c2ccnc3ccc(NC(=O)Nc4ccc(Cl)c(Cl)c4)cc23)CC1
CCN(CC)CCOc1ccc(C(O)(C#CC(O)(c2ccc(Br)cc2)c2ccc(OCCN(CC)CC)cc2)c2ccc(Br)cc2)cc1 (stereo not given)
CC(=O)Nc1cccc(C(=O)Nc2ccc(-c3cccc(-c4nc5c(C)cccc5[nH]4)c3)cc2)c1
Cn1cncc1C(=O)Nc1cccc(-c2csc(-c3nc4ccccc4[nH]3)c2)c1
OCCN1CCN(c2nc(Nc3cccc(F)c3)c3cnn(-c4ccccc4)c3n2)CC1
Cc1cccc2[nH]c(-c3cccc(-c4ccc(NC(=O)COC(C)C)cc4)c3)nc12
CN(C)CCC1CCCc2ccc(NC(=O)Nc3cccc(Cl)c3Cl)cc21 (stereo not given)
FC(F)(F)c1ccc2nc(-c3ccc(-c4cccc(CNCc5cnn(-c6ccccc6)n5)c4)s3)[nH]c2c1
O=C(NCCCN1CCOCC1)c1csc(Nc2ccc(Cl)c(Cl)c2)n1
CCN(CC)S(=O)(=O)c1ccc(C(C)NC(=O)c2ccccc2COc2ccccc2)cc1 (stereo not given)
Cc1ccc(NC(=O)c2cccc(N3CCN(c4ccncc4)CC3)c2)cc1F
Cc1cc2nc(NC3=NC4(c5ccccn5)N=C(Nc5nc6cc(C)c(C)cc6[nH]5)NC4(c4ccccn4)N3)[nH]c2cc1C (stereo not given)
CCN(CC)S(=O)(=O)c1ccc(C(=O)Oc2ccccc2N(Cc2ccc(OC)cc2)C2=NS(=O)(=O)c3ccccc32)cc1
O=C(NC1CCN(Cc2ccsc2)CC1)c1ccc(-c2cccc(C(F)(F)F)c2)s1
O=[N+]([O-])c1ccc2nc(Nc3ccc(Cl)c(Cl)c3)c(Nc3ccc(Cl)c(Cl)c3)nc2c1
Cc1cnc(CCNC(=O)c2cc(-c3ccc(Cl)cc3)cs2)[nH]1
Cc1cc(C(=O)CN2C(=O)NC3(CCOc4ccccc43)C2=O)c(C)n1Cc1ccc(F)cc1 (stereo not given)
COc1cc2nc(N3CCN(c4nc(N)c5cc(OC)c(OC)cc5n4)CC3)nc(N)c2cc1OC
CS(=O)(=O)Nc1ccc(-c2ccc3ccnc(N)c3c2)cc1
COc1cc(CNCCCNc2nc3ccsc3c(=O)[nH]2)c2[nH]cc(Cl)c2c1
CN1CCC(c2c[nH]c3ccc(NC(=O)Nc4ccc(-c5ccncc5)cc4Cl)cc23)CC1
NC1CCN(c2nc(NCCc3ccc(O)cc3)nc(NCc3ccccc3-c3ccc(C(F)(F)F)cc3)n2)CC1
CN1CCCN(Cc2ccc(-c3cccc(NC(=O)c4cccc(Cl)c4)c3)cc2)CC1
Cc1cc(NC(=O)c2coc3cc(F)c(N4C[C@@H](C)N(C)[C@@H](C)C4)cc23)ccc1-n1ccnc1
Oc1ccc(CCNc2nc(NCc3cccc(OCc4cccc(F)c4)c3)nc(N3CCNCC3)n2)cc1
Nc1nc(N)c2c(ccc3c2ccn3Cc2ccc(F)cc2)n1
Cc1[nH]c(C)c(C(F)(F)F)c(=O)c1-c1ccc(Oc2ccc(OC(F)(F)F)cc2)cc1
COc1ccc2ccc(F)c(CC(=O)N3CCOC(CNCc4cccc(-c5ccc(F)cc5)n4)C3)c2n1 (stereo not given)
C[C@@H](CC1CCCCC1)OC(=O)N(C)[C@H]1CCN(C#N)C1
O=C(Nc1ccc(O)c(-c2nc3ccccc3[nH]2)c1)c1ccc([N+](=O)[O-])cc1
CN1CCc2cc(Br)c(O)cc2C1Cc1ccccc1Cl (stereo not given)
O=S(=O)(Nc1ccc2nccc(N3CCNCC3)c2c1)c1ccc2c(Cl)cccc2c1
CCC(C)c1ccc(NC(=O)Nc2ccc(Cn3ncc(N4CCCNCC4)c(Cl)c3=O)cc2)cc1 (stereo not given)
COc1cc(-n2cnc3cc(-c4ccc([N+](=O)[O-])cc4)sc3c2=O)ccc1OCCN1CCCC1
C[C@H](N[C@H]1CCCc2c1[nH]c1ccc(Br)cc21)c1ccccc1

Biological target: Calcium-dependent protein kinase 4 (Plasmodium falciparum (isolate 3D7)) (UniProt Q8IBS5)
Sequence (Q8IBS5 whole entry, looked up): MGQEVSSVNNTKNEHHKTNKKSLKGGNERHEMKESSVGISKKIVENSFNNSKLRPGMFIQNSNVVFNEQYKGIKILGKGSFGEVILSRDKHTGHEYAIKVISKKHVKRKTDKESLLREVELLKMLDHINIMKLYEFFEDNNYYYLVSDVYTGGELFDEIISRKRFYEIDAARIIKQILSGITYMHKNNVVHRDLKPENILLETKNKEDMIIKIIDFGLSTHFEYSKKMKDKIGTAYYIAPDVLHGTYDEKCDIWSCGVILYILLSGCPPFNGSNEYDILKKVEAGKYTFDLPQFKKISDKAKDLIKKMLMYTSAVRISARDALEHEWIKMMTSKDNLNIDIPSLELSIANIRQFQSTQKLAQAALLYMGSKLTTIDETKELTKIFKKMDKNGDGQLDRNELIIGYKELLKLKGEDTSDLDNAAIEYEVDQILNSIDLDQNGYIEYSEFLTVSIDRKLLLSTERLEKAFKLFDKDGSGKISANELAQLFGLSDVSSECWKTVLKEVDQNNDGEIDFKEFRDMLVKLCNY
Assay: PfCDPK4 kinase inhibitors, biochemical, TCAMS library (AID 1159588; cut-off not given, nearly all actives have IC50 up to about 0.91 µM)
Details: recombinant PfCDPK4, Kinase-Glo ATP depletion luminescence

outcome, inactive:
COc1c(CNCCCCCCNCc2cc(Cl)c3ccccc3c2OC)cc(Cl)c2ccccc12
CCCc1cc(OC)c(CC2c3cccc(O)c3CCN2C)cc1OC (stereo not given)
CCOc1ccccc1CNc1nccc(NCc2ccccc2OC)n1
OCc1ccc2nc3c(cc2c1)-c1cccc2cccc-3c12
COc1ccc2ncc(F)c(CCN3CCC(NCc4cc5c(cn4)OCCS5)CC3)c2c1
CN1CCN(c2ccnc3ccc(NC(=O)Nc4ccc(Cl)c(Cl)c4)cc23)CC1
CCN(CC)CCOc1ccc(C(O)(C#CC(O)(c2ccc(Br)cc2)c2ccc(OCCN(CC)CC)cc2)c2ccc(Br)cc2)cc1 (stereo not given)
CC(=O)Nc1cccc(C(=O)Nc2ccc(-c3cccc(-c4nc5c(C)cccc5[nH]4)c3)cc2)c1
Cn1cncc1C(=O)Nc1cccc(-c2csc(-c3nc4ccccc4[nH]3)c2)c1
OCCN1CCN(c2nc(Nc3cccc(F)c3)c3cnn(-c4ccccc4)c3n2)CC1
Cc1cccc2[nH]c(-c3cccc(-c4ccc(NC(=O)COC(C)C)cc4)c3)nc12
CN(C)CCC1CCCc2ccc(NC(=O)Nc3cccc(Cl)c3Cl)cc21 (stereo not given)
FC(F)(F)c1ccc2nc(-c3ccc(-c4cccc(CNCc5cnn(-c6ccccc6)n5)c4)s3)[nH]c2c1
O=C(NCCCN1CCOCC1)c1csc(Nc2ccc(Cl)c(Cl)c2)n1
CCN(CC)S(=O)(=O)c1ccc(C(C)NC(=O)c2ccccc2COc2ccccc2)cc1 (stereo not given)
Cc1ccc(NC(=O)c2cccc(N3CCN(c4ccncc4)CC3)c2)cc1F
Cc1cc2nc(NC3=NC4(c5ccccn5)N=C(Nc5nc6cc(C)c(C)cc6[nH]5)NC4(c4ccccn4)N3)[nH]c2cc1C (stereo not given)
CCN(CC)S(=O)(=O)c1ccc(C(=O)Oc2ccccc2N(Cc2ccc(OC)cc2)C2=NS(=O)(=O)c3ccccc32)cc1
O=C(NC1CCN(Cc2ccsc2)CC1)c1ccc(-c2cccc(C(F)(F)F)c2)s1
O=[N+]([O-])c1ccc2nc(Nc3ccc(Cl)c(Cl)c3)c(Nc3ccc(Cl)c(Cl)c3)nc2c1
Cc1cnc(CCNC(=O)c2cc(-c3ccc(Cl)cc3)cs2)[nH]1
Cc1cc(C(=O)CN2C(=O)NC3(CCOc4ccccc43)C2=O)c(C)n1Cc1ccc(F)cc1 (stereo not given)
COc1cc2nc(N3CCN(c4nc(N)c5cc(OC)c(OC)cc5n4)CC3)nc(N)c2cc1OC
CS(=O)(=O)Nc1ccc(-c2ccc3ccnc(N)c3c2)cc1
COc1cc(CNCCCNc2nc3ccsc3c(=O)[nH]2)c2[nH]cc(Cl)c2c1
CN1CCC(c2c[nH]c3ccc(NC(=O)Nc4ccc(-c5ccncc5)cc4Cl)cc23)CC1
NC1CCN(c2nc(NCCc3ccc(O)cc3)nc(NCc3ccccc3-c3ccc(C(F)(F)F)cc3)n2)CC1
CN1CCCN(Cc2ccc(-c3cccc(NC(=O)c4cccc(Cl)c4)c3)cc2)CC1
Cc1cc(NC(=O)c2coc3cc(F)c(N4C[C@@H](C)N(C)[C@@H](C)C4)cc23)ccc1-n1ccnc1
Oc1ccc(CCNc2nc(NCc3cccc(OCc4cccc(F)c4)c3)nc(N3CCNCC3)n2)cc1
Nc1nc(N)c2c(ccc3c2ccn3Cc2ccc(F)cc2)n1
Cc1[nH]c(C)c(C(F)(F)F)c(=O)c1-c1ccc(Oc2ccc(OC(F)(F)F)cc2)cc1
COc1ccc2ccc(F)c(CC(=O)N3CCOC(CNCc4cccc(-c5ccc(F)cc5)n4)C3)c2n1 (stereo not given)
C[C@@H](CC1CCCCC1)OC(=O)N(C)[C@H]1CCN(C#N)C1
O=C(Nc1ccc(O)c(-c2nc3ccccc3[nH]2)c1)c1ccc([N+](=O)[O-])cc1
CN1CCc2cc(Br)c(O)cc2C1Cc1ccccc1Cl (stereo not given)
O=S(=O)(Nc1ccc2nccc(N3CCNCC3)c2c1)c1ccc2c(Cl)cccc2c1
CCC(C)c1ccc(NC(=O)Nc2ccc(Cn3ncc(N4CCCNCC4)c(Cl)c3=O)cc2)cc1 (stereo not given)
COc1cc(-n2cnc3cc(-c4ccc([N+](=O)[O-])cc4)sc3c2=O)ccc1OCCN1CCCC1
C[C@H](N[C@H]1CCCc2c1[nH]c1ccc(Br)cc21)c1ccccc1
